The source of these data is PubChem BioAssay AID743380 (National Center for Advancing Translational Sciences (NCATS), 2014).

The source made the active and inactive calls. Calls come from the whole dose curve.

Sequence of Phosphatidylinositol 4-phosphate 5-kinase type-1 alpha (Homo sapiens) (Q99755 whole entry, looked up, canonical isoform): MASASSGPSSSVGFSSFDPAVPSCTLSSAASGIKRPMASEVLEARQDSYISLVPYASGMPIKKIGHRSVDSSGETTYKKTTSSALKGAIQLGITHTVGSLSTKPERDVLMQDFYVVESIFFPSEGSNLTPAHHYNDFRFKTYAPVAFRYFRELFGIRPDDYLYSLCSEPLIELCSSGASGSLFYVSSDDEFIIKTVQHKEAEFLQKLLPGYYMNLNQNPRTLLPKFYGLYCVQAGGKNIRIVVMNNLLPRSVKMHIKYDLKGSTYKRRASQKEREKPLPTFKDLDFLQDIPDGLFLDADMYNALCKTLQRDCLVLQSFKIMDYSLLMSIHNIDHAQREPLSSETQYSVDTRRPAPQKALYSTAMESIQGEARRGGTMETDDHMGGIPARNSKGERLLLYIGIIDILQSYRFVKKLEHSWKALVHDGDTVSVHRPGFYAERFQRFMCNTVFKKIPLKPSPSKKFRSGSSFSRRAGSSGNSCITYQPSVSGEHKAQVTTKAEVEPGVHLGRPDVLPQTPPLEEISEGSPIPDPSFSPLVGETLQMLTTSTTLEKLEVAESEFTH

This test has as its target Phosphatidylinositol 4-phosphate 5-kinase type-1 alpha (Homo sapiens) (UniProt Q99755). As to the kind of experiment: qHTS for Inhibitors of PI5P4K: PI4P5K-alpha 32P-ATP TLC Secondary Assay for Probe SAR. The note with it: recombinant PI4P5K-alpha, 32P-ATP TLC phosphorimager. The text has this:
In addition to finding PI5P, we discovered the type II phosphatidylinositol 5-phosphate 4-kinase (PI5P4K) family (alpha, beta, gamma isoforms) that catalyze the conversion of PI5P to PI(4,5)P2. Alternatively, PI(4,5)P2 can also be synthesized through phosphatidylinositol-4-phosphate (PI4P) by the type I phosphatidylinositol 4-phosphate 5-kinases (PI4P5K). These PI5P4K enzymes therefore represent one way by which cells can regulate endogenous PI5P levels and play important roles in insulin signaling and in stress responses. […] A qHTS PI5P4K-alpha ADP-Glo assay was developed to identify specific modulators of human PI5P4K, phosphatidylinositol-5-phosphate 4-kinase (Type II PIPK). To confirm that the active compounds and their analogs were true and selective inhibitors, a secondary Thin-layer Chromatography (TLC) assays against recombinant PI5P4K-alpha, PI4P5K-alpha or PI5P4K-beta that utilize a radioactively labeled ATP were developed. The data herein is the result of the PI4P5K-alpha TLC assay. […]
The kinase reaction was carried out in a total of 50 microL of kinase buffer (50 mM HEPES pH 7.4 and 10 mM MgCl2) containing 20 microM of the lipids that were suspended by sonication. […] The radiolabeled product, PI(4,5)P2, was quantified with a phosphorimager (Molecular Dynamics, STORM840, GE Healthcare, Waukesha, WI, USA).
For `O=C1Nc2ccc(C(=O)c3ccco3)cc2/C1=C/c1cc(Cl)c(O)c(Cl)c1`, the Potency was 498 nM (active).
